Screening results as filed in PubChem BioAssay.
This is a sample that favours compounds with a hit; in the whole collection about 0.49% have one here.
PGK inhibitor = inhibitors of T. brucei phosphoglycerate kinase. P07378. PGK/GAPDH coupled, Kinase-Glo luminescence, 60 min. Potency, µM (series often up to 57.5 µM), actives largely listed as inhibitors. 380,000 compounds, 0.043% hits; also: nearly all actives have a fitted effect of over 60% in size
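Recombinant glycosomal PGK reaction used 1,3-bisphosphoglycerate generated in-well by GAPDH (100nM final) in 100mM TEA pH 7.6, 5mM MgCl2, 0.01% Tween-20. After 60 minutes at room temperature, ATP was read by Kinase-Glo Plus luminescence end-point.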
mIDH1 inhibitor = blocks human mutant IDH1 R132H enzyme. IDH1-R132H enzyme, NADPH consumption, diaphorase/resazurin fluorescence. Potency, µM (series often up to 76.6 µM), hits mostly inhibitors. 390,000 compounds, 0.093% hits; also: nearly all actives have a fitted effect of over 65% in size
Target sequence (O75874 whole entry R132H, stated change not applied): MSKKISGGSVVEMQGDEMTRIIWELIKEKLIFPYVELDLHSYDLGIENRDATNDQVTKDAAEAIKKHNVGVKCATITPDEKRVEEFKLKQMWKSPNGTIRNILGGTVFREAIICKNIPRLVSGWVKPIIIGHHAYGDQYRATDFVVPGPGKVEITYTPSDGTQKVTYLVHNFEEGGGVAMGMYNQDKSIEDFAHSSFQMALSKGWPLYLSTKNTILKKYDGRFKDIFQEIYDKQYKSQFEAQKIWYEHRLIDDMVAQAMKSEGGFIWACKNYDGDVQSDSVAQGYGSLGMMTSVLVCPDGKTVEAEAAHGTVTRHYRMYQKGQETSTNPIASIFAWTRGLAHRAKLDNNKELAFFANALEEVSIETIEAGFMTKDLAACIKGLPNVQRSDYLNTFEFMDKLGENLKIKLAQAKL
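IDH1-R132H (0.5 ug/mL) preincubated 30 min with compound, then NADPH (0.016 mM) and alpha-KG (2 mM) added; 80 min at RT, pH 7.5. Remaining NADPH coupled via diaphorase/resazurin to fluorescence (540/590 nm); concentration-response curves normalized to no-enzyme control.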
Vif-A3G inh = blocks the Vif interaction with human APOBEC3G | HeLa A3G-eYFP + Vif (tagged APOBEC3G with the HIV-1 protein that degrades it), YFP fluorescence, overnight | 410,000 compounds, 0.076% hits | AID 602310 | Potency, µM (series often up to 46.1 µM), hits mostly inhibitors | Q9HC16; also: nearly all actives have a fitted effect of over 60% in size
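Read-out is eYFP fluorescence (Ex 488/Em 500-530) from Vif-expressing HeLa A3G-eYFP cells; more signal means A3G escaped Vif-mediated degradation. Cells plated overnight, compound pinned in, incubated overnight at 37 deg C.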
Pin1 inh = human Pin1 inhibition; Q13526; Pin1 FP peptide displacement, HiFluor488, 10 min; Potency, µM (titrated, usually from 115 µM), most hits filed as inhibitors; 390,000 compounds, 0.009% hits; AID 504891; active = well fitted inhibition curve with a large enough effect in the polarisation, with a control signal flat, not every such curve was filed as active; inconclusive = small, poorly fitted or top-dose-only effect, or effect the other way, or a change in a side signal; inactive = no such curve, though single readings can be large or run the other way; the % refers to the polarisation
Target sequence (Q13526 whole entry, looked up): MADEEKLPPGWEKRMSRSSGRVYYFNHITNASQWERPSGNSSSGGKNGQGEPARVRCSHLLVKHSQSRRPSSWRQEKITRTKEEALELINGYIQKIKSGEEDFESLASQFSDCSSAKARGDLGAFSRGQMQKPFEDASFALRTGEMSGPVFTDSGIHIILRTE
Vif-A3F inh = Vif-A3F binding inhibition | HeLa A3F-eYFP + Vif (tagged APOBEC3F with the HIV-1 protein that degrades it), YFP fluorescence increase | 390,000 compounds, 0.2% hits | Potency, µM (top dose mostly 46.1 µM) | AID 602313; also: nearly all actives have a fitted effect of over 65% in size
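HeLa cells stably expressing A3F-eYFP plus Vif, plated and incubated overnight at 37 deg C, then exposed to compounds overnight at 37 deg C. Blocked degradation read as raised yellow fluorescence (Ex 488/Em 500-530).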
LDHA inh = inhibitors of human lactate dehydrogenase A. P00338. purified LDHA, NADH/diaphorase-resazurin fluorescence; hits give low values. activity change, % (values are at about 110 or 230 µM). 480,000 compounds, 0.15% hits; in the data active = activity change below about -30%; inconclusive = mostly about -25% to -30%
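Remaining NADH was detected by diaphorase (0.133 mg/mL) converting 37 µM resazurin to fluorescent resorufin, read at 0 and 20 minutes. The preceding 5-minute room-temperature reaction used 2 nM LDHA, 0.2 mM sodium pyruvate and 0.06 mM NADH at pH 7.4.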
IDH1 autofl = counter-screen for mutant IDH1 inhibitors: fluorescence interference; shares compounds with mIDH1 inhibitor; inhibition of signal, % at 51.2 µM; 750 tested, under 10 active; Resorufin detection reagent fluorescence interference, cell-free
WT IDH1 inh = selectivity of mutant IDH1 inhibitors: human wild-type IDH1. shares compounds with mIDH1 inhibitor. WT IDH1 enzyme, NADPH diaphorase/resazurin fluorescence. Potency, µM (top dose mostly 115 µM), most hits filed as inhibitors. 750 compounds, 9% hits; also: nearly all actives have a fitted effect of over 55% in size
Target sequence (O75874 whole entry, looked up): as the sequence (O75874 whole entry R132H, stated change not applied) above, with H132R counted along it
mIDH1 confirm = mutant IDH1 (human) inhibition, confirmed; Potency, µM (titrated, usually from 76.6 µM), hits mostly inhibitors; shares compounds with mIDH1 inhibitor; AID 624002; IDH1 R132H enzyme, NADPH diaphorase/resazurin fluorescence; 750 compounds, 83% hits; also: nearly all actives have a fitted effect of over 50% in size
A number is an active result; - = inactive; ? = inconclusive; . = no result given; [ ] = another dose, or the depositor's remark. Unless noted, calls follow the shape of the dose curve; as a rule, active = well fitted curve in the direction sought with a large enough effect; inconclusive = small, poorly fitted or top-dose-only effect, or another doubt; inactive = no such curve, though single readings can be large; an effect the other way counts as inactive or inconclusive.

SMILES	PGK inhibitor	mIDH1 inhibitor	Vif-A3G inh	Pin1 inh	Vif-A3F inh	LDHA inh	IDH1 autofl	WT IDH1 inh	mIDH1 confirm
C/C=C/C(=O)OCc1nc2c(c(=O)[nH]c(=O)n2CCCC)n1C	.	.	.	.	.	-	.	.	.
CC(C)(C)c1cc(Cc2cc(C(C)(C)C)c(O)c(C(C)(C)C)c2)cc(C(C)(C)C)c1O	.	.	.	.	.	-	.	.	.
C=C(C)Cn1c(SCCOCC)nc2c1c(=O)[nH]c(=O)n2C	.	.	.	.	.	-	.	.	.
Nc1c(C(=O)NCc2ccccc2)sc2nc(N3CCOCC3)c3c(c12)CCCC3	-	?	-	-	-	-	-	?	7.9µM
Cc1c(C(=O)Oc2ccc(-c3cnc4ccccc4n3)cc2)cccc1[N+](=O)[O-]	-	?	-	-	-	-	-	-	50µM
CN(C)c1ccc(/C=C/c2ccnc3ccc(Cl)cc23)cc1	.	.	-	.	.	-	.	.	.
Cc1ccc(C)c(OCC(O)Cn2cnc3sccc3c2=O)c1C (configuration not stated)	.	.	.	.	.	-	.	.	.
Cc1cc(C)cc(N(C(=O)CCC(=O)Nc2cc(C)on2)C(C(=O)NC2CCCC2)c2ccco2)c1 (configuration not stated)	-	?	-	-	-	-	-	-	25µM
CC(C)C[C@H](NC(=O)c1[nH]cnc1C(=O)N[C@@H](C)c1ccccc1)C(=O)OC(C)(C)C	-	18µM	-	?	-	-	-	-	20µM
Cc1ccc(N(C(=O)c2snc(C(N)=O)c2N)C(CC(C)C)C(=O)NC2CCCC2)cc1 (configuration not stated)	-	-	-	-	?	-	.	.	.
COc1ccc(N(CC(=O)N2CCN(c3ccc(Cl)cc3)CC2)S(=O)(=O)c2c(C)n[nH]c2C)cc1	-	?	-	-	-	-	-	-	13µM
Cc1ccc(N(C(=O)CCC(=O)Nc2cc(C)on2)C(C(=O)NC2CCCC2)c2ccccc2)cc1 (configuration not stated)	-	?	-	-	-	-	-	-	22µM
Cc1nc(NCCc2ccc3c(c2)OCO3)c2c3c(sc2n1)CCC3	.	.	.	.	.	-	.	.	.
C#CCn1c(=O)n(-c2cccc(Cl)c2C)c(=O)c2c3c(sc21)CN(C(C)=O)CC3	-	-	-	-	-	-	.	.	.
N#Cc1nc(COc2cccc(Cl)c2)oc1N1CCCCCC1	.	.	.	.	.	-	.	.	.
CN1/C(=C/c2cccc[n+]2C)Sc2ccccc21	-	-	?	-	?	-	.	.	.
Cc1ccc(N=C2NN=C(c3cc(C)n(CC4CCCO4)c3C)CS2)cc1 (configuration not stated)	.	.	.	.	.	-	.	.	.
Cc1cc(C)c2c(=N)c3ccccc3n(CCCCCCCCn3c4ccccc4c(=N)c4c(C)cc(C)nc43)c2n1	-	52µM	-	?	?	-	-	-	28µM
c1ccc2c(c1)Cc1cccnc1-2	.	.	.	.	.	-	.	.	.
CN(CCO)c1nc(-c2ccco2)c2c(c1C#N)CCCC2	.	.	.	.	.	-	.	.	.
NS(=O)(=O)c1ccc(N2N=C(c3ccc(Br)cc3)CC2c2ccc(F)cc2)cc1 (configuration not stated)	-	?	-	?	-	-	-	-	?
Cc1ccc(-c2noc(-c3ccc(Br)cc3)n2)cc1	.	.	.	.	.	-	.	.	.
O=C1ON=C(c2ccccc2)/C1=C/c1ccc(-c2ccccc2[N+](=O)[O-])o1	-	?	?	.	-	-	.	.	.
Cc1cccc(N(C(=O)c2snc(C(N)=O)c2N)C(C(=O)NC2CCCC2)c2ccco2)c1 (configuration not stated)	-	?	-	-	-	-	-	-	35µM
CC(C)(C)C1CCc2sc(-c3nnc(CCl)o3)cc2C1 (configuration not stated)	-	52µM	-	-	-	-	-	-	40µM
SMILES	PGK inhibitor	mIDH1 inhibitor	Vif-A3G inh	Pin1 inh	Vif-A3F inh	LDHA inh	IDH1 autofl	WT IDH1 inh	mIDH1 confirm
O=C(CCNS(=O)(=O)/C=C/c1ccccc1)Nc1cc(Cl)cc(Cl)c1	.	.	.	.	.	-	.	.	.
CCCOc1ccc(C[N+](C)(C)C)cc1C[N+](C)(C)C	.	.	.	.	.	-	.	.	.
COc1ccc2cc(-c3nc(-c4ccccc4Cl)no3)c(=O)oc2c1	.	.	.	.	.	-	.	.	.
Cc1ccc(N2C(=O)c3n[nH]c(C)c3C2c2ccc(C(C)C)cc2)cc1 (configuration not stated)	-	?	?	-	-	-	-	-	28µM
CC(Oc1ccc(Cl)cc1Cl)c1nc(-c2ccc(Br)o2)no1 (configuration not stated)	.	.	.	.	.	-	.	.	.
Cc1ccc(CNc2nc3ccc(C)cc3n3nnnc23)cc1	-	-	-	-	-	-	.	.	.
COc1ccc(C(=O)NC(=S)Nc2ccc(S(N)(=O)=O)cc2)cc1	-	-	-	-	-	-	.	.	.
CCc1nc(SCC(=O)N2CC(=O)Nc3ccccc32)c2c(C)c(C)sc2n1	-[11.5 µM]	?	-	-	-	-	-	-	32µM
CC(Sc1cccc2cccnc12)C(=O)NC(=O)NC1CCCC1 (configuration not stated)	.	.	.	.	.	-	.	.	.
